Screening results (PubChem)
Compounds with a hit are over-represented: about 6.1% of the library has one in this group of screens.
D3 antag = antagonists of human D3 dopamine receptor | P35462 | D3R cells, DiscoveRx beta-arrestin luminescence, antagonist mode; stronger effect = lower value | max response, negative = inhibition, % | 360,000 tested, 2.5% active; in the data active = max response below about -50%; inconclusive = no clear call, values can overlap the other calls; also: % is scaled to controls: 0 for no effect and ±100 for the full control effect
Target sequence (P35462 whole entry, looked up): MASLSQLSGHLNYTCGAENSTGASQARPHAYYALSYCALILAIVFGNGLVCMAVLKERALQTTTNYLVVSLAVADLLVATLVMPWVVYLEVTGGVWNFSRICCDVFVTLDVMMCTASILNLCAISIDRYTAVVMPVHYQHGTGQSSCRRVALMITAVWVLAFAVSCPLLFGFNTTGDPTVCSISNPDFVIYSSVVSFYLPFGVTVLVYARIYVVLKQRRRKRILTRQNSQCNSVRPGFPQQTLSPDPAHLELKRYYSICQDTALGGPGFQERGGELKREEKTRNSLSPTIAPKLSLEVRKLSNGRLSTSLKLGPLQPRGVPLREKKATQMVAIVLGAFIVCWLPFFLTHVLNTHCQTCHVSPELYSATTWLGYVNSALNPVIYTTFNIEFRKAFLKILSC
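Cells plated overnight at 1500 cells/well, then exposed to library compounds with dopamine controls for 90 minutes at 37 degrees C. DiscoveRx reagent added for 30–60 minutes at room temperature; luminescence read, quantitative HTS format.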
DRD3 agonist = agonists of human D3 dopamine receptor; max activation, %; P35462; AID 652048; 410,000 tested, 0.58% active; D3R DiscoveRx beta-arrestin cells, luminescence, 90 min; in the data active = max activation above about 30%; also: 0% is about no effect
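Cells at 1500/well, incubated overnight, then treated with pinned compounds (dopamine as control) for 90 min at 37 degrees C. DiscoveRx reagent added for 30 - 60 minutes at room temperature; luminescence read.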
D1 antagonist = blocks dopamine activation of the human D1 receptor; P21728; HEK293 TREx D1 cells, calcium flux, dopamine EC80; stronger effect = lower value; activity change, negative = inhibition, % at 10 µM; 360,000 tested, 3.2% active; AID 504652; in the data active = activity change below about -30%; also: % is scaled to controls: 0 for no effect and ±100 for the full control effect
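Inducible Hek293 Trex D1 cells (tetracycline, overnight, 30 C). Calcium dye 30–90 min RT. Antagonist mode: EC80 dopamine added after 180 s compound read.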
D1 PAM = enhances dopamine response at the human D1 receptor. potentiation, % at 10 µM. HEK293 TREx D1 cells, calcium flux, dopamine EC20 potentiation. 360,000 tested, 0.036% active; in the data active = potentiation above about 30%; also: 0% is about no effect
D1 agonist = human D1 receptor agonism. P21728. HEK293 T-REx D1 cells, calcium flux, agonist mode. activation, % at 2 µM. 360,000 tested, 1% active. AID 504660; in the data active = activation above about 30%; also: 0% is about no effect
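Agonism was scored from calcium flux recorded over 180 s (1 read/s) after pintool compound addition, following a 10-cycle baseline. Cells were inducible force-coupled HEK293 TREx D1, plated overnight at 30 C and loaded with no-wash calcium dye.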
Starred values were filed as active, the others as inactive; ? = inconclusive; · = not tested or not shown.

SMILES	D3 antag	DRD3 agonist	D1 antagonist	D1 PAM	D1 agonist
CN(CC(=O)Nc1ccc(F)cc1)C(=O)COc1ccccc1Cc1ccccc1	-16	-25	-85*	-3	23
CN(C)c1cc[n+](CC(=O)N2CCCc3ccccc32)cc1	?	-25	-3	-4	3
COc1cccc2sc(N(CCN(C)C)C(=O)c3ccc4c(c3)CCCC4)nc12	?	-8	0	2	10
CCCn1c(C)cc(C(=O)COc2ccc(-c3nnco3)cc2)c1C	-6	-7	3	5	3
O=C(/C=C/[C@H]1O[C@@H](n2cnc3c(NC(=O)c4ccccc4)ncnc32)[C@H](O)[C@@H]1O)NCc1ccco1	-2	-3	·	·	·
CCOC(=O)c1noc2ncnc(N3CCC(C)CC3)c12	·	-7	8	-4	0
CCCC(=O)Oc1c(Sc2ccc(C)cc2)c(C)nn1-c1ccccc1	·	-12	-3	-1	4
CN(C(=O)CN1C(=O)c2cccc(N)c2C1=O)C1CCCCC1	11	1	1	5	8
Cc1cc(NC(=O)CCCS(=O)(=O)c2nc(-c3cccs3)cc(C(F)(F)F)n2)no1	-106*	-11	-2	-7	6
Cc1ccc(S(=O)(=O)Nc2cccc3c2CCCC3)cc1	13	-3	-32*	-2	6
CCNc1ccc(Br)cc(C(=O)/C=C/c2ccc(Cl)cc2)c1=O	?	-22	29	-3	10
CC(=O)c1c(C)[nH]c(C(=O)CN2C(=O)NC(C)(c3ccc(C)cc3)C2=O)c1C (centres undefined)	19	-2	9	-6	33*
CCn1c(=O)n(CC)c2cc(N3CCCC3)c(NC(=O)Nc3cc(C)cc(C)c3)cc21	·	9	-6	0	40*
CC(C)C(NC(=O)c1c(F)cccc1F)C(=O)NCc1ccc(S(=O)(=O)N2CCOCC2)cc1 (centres undefined)	29	-2	-2	-2	4
COc1ccc(CC2(CO)CCN(S(=O)(=O)c3sccc3C)CC2)cc1	8	14	-14	-6	32*
COc1cccc(NS(=O)(=O)c2ccc(Br)s2)c1	?	-4	-35*	-4	19
CCc1ccc(NC(=S)NC2CC3CCC(C2)N3Cc2ccco2)cc1 (centres undefined)	?	-24	-77*	-3	20
C=CCc1c(C)nc2c(-c3ccccc3)cnn2c1N1CCOCC1	43	10	-32*	-8	1
CC[C@]12c3[nH]c4ccc(OC)cc4c3CCN1C(=O)C(CC(=O)NCCCOC)C[C@@H]2C(=O)N1CCN(C(=O)c2ccco2)CC1 (some centres undefined)	5	4	·	·	·
CCn1c(=O)[nH]c2ccccc2c1=O	-56*	-8	-4	-6	3
O=C(Cn1c(=O)n(-c2ccc(F)cc2)c(=O)c2sccc21)NC1CCCCC1	18	6	-61*	-3	1
CC(Sc1nc(=O)cc(N)n1CCc1ccccc1)C(=O)Nc1cccc(Cl)c1 (centres undefined)	·	6	6	-5	2
CCC(C)(C)n1nnnc1C(c1cc2ccc(OC)cc2[nH]c1=O)N1CCN(C2CCCCC2)CC1 (centres undefined)	-64*	-24	-4	4	3
Cc1cccc(C(=O)Nc2cccc(OCc3cc(=O)n4ccccc4n3)c2)c1	·	-11	-71*	-6	-1
CN(C)CCCN(C(=O)CCc1ccccc1)c1nc2ccc(Cl)cc2s1	-17	-35	-8	-8	31*
SMILES	D3 antag	DRD3 agonist	D1 antagonist	D1 PAM	D1 agonist
COCCNC(=O)Cn1cc(/C=C(\C#N)C(=O)NC2CCCC2)c2ccccc21	-60*	-5	-4	33*	1
NCCCCCC(=O)N/N=C/c1coc2ccccc2c1=O	4	-7	-8	-5	1
Cc1ccc(S(=O)(=O)N(CC(=O)NCc2cccs2)c2ccccc2)cc1	-66*	-30	-1	1	0
CC(C)Oc1ccccc1C1CC(=O)Nc2cc3c(cc21)OCCO3 (centres undefined)	23	36*	3	3	0
CN(CCOc1ccccc1)C(=O)C1CCN(C(=O)c2ccc(F)cc2)CC1	6	1	5	-1	5
COc1ccc(C2C(C(N)=O)=C(C)Nc3nc(SCc4ccccc4Cl)nn32)cc1OC (centres undefined)	·	-11	15	0	1
Cc1ccc(/C=C/C(=O)OCC(=O)Nc2ccccc2Sc2ccccc2)cc1	-3	-11	-11	-3	32*
Cc1ccc(OCCCCNC2CCCCC2)c(C)c1	-79*	-16	-19	-5	57*
O=C(Nc1ccc(OCc2ccccc2)cc1)c1cccnc1	6	6	4	2	61*
CC(C)=CC(=O)N1CCC(Oc2cccc(C(=O)NCc3ccccn3)c2)CC1	-9	1	·	·	·
CC#CCC(C)[C@H](O)/C=C/[C@@H]1[C@H]2c3cccc(CCCC(=O)O)c3O[C@H]2C[C@H]1O (some centres undefined)	·	15	·	·	·
COc1ccc(NC(=O)NCCCN2CCN(c3cc(C)ccc3C)CC2)cc1	-108*	-6	2	-9	-1
Cn1cc([N+](=O)[O-])cc1-c1nc2ccccc2n1C	1	1	-34*	-3	3
Cc1ccc(SCCNC(=S)Nc2cc(C)cc(C)c2)cc1	41	-8	-11	-3	1
COc1ccc(N(CC(=O)Nc2ccccc2C)S(=O)(=O)c2ccccc2[N+](=O)[O-])c(OC)c1	-10	-1	-5	-4	2
CCOC(=O)C1CCCCN1Cc1cc(OC)ccc1OC (centres undefined)	-26	2	-4	4	2
COc1ccc(CN(C)CC(=O)Nc2cc3oc4ccccc4c3cc2OC)c(OC)c1	29	-8	3	3	7
O=C(NCCc1ccccn1)c1cccc(S(=O)(=O)N2CCCCCC2)c1	18	7	1	-3	0
O=C(Nc1ccc(Br)cc1F)c1ccc2nsnc2c1	-8	-3	-33*	-4	4
Cn1c(=O)[nH]c(=O)c2c1nc(SCCN1CCCCC1)n2CCCc1ccccc1	-68*	3	8	1	0
COc1ccc(S(=O)(=O)N(C)C)cc1NC(C)C(=O)Nc1cccc(C#N)c1 (centres undefined)	3	-4	-22	-6	2
O=C(CCOc1ccccc1)N(Cc1cccnc1)c1nc2ccc(F)cc2s1	·	-16	·	-5	5
CC(NCc1ccc(S(N)(=O)=O)cc1)C(=O)Nc1ccc([N+](=O)[O-])cc1Cl (centres undefined)	-12	-4	-30*	-6	3
